According to PubChem BioAssay AID1159580 (chemical genetic matrix, 2015):
“And” between values parts separate entries of the source, which are not always exact repeats. Equal values may be shown once. About 2,000 (36%) of roughly 5,500 compounds were called active. Inconclusive results (about 18%) are left out. No stated cut-off is given here; in the data, active means normalized growth mostly below about 0.91 (no sharp cut-off); inconclusive means no clear call, values can overlap the other calls; inactive means mostly above about 0.92. Some of the results follow.

Assay: chemical genetic growth profiling, strain panel (AID 1159580);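 further: tested at 20 µM; growth read once vehicle control cultures reached saturation at 30 °C; 1 = growth at the plate median or of vehicle wells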
Settings: S. cerevisiae deletion strains, growth OD

Measured: normalized growth

COC(=O)C1[C@H]2C[C@H]3c4[nH]c5ccccc5c4CCN3C[C@@H]2CC[C@@H]1O (some centres not stated)
inactive: locus YAL013W, strain DEP1, stronger effect = lower value 1.02 | locus YAL021C, strain ccr4, stronger effect = lower value 0.991 | locus YAL026C, strain drs2, stronger effect = lower value 0.981 | locus YAL030W, strain snc1, stronger effect = lower value 0.976 | locus YBL061C, strain skt5, stronger effect = lower value 0.982 | locus YBR009C, strain hhf1, stronger effect = lower value 0.978 | locus YBR021W, strain FUR4, stronger effect = lower value 1.01 | locus YBR023C, strain chs3, stronger effect = lower value 0.964 | locus YBR171W, strain sec66, stronger effect = lower value 0.96 | locus YBR229C, strain ROT2, stronger effect = lower value 1 | locus YBR231C, strain swc5, stronger effect = lower value 0.965 | locus YBR279W, strain paf1, stronger effect = lower value 0.962 | locus YCL011C, strain gbp2, stronger effect = lower value 0.954 | locus YCL016C, strain dcc1, stronger effect = lower value 0.973 | locus YCL029C, strain bik1, stronger effect = lower value 1.03 | locus YCL061C, strain MRC1, stronger effect = lower value 0.976 | locus YCL069W, strain vba3, stronger effect = lower value 0.981 | locus YCR088W, strain abp1, stronger effect = lower value 0.977 | locus YDL005C, strain med2, stronger effect = lower value 0.971 | locus YDL035C, strain GPR1, stronger effect = lower value 1.02 | locus YDL040C, strain nat1, stronger effect = lower value 0.974 | locus YDL074C, strain BRE1, stronger effect = lower value 1.05 | locus YDL101C, strain DUN1, stronger effect = lower value 1.01 | locus YDL134C, strain PPH21, stronger effect = lower value 1.02 | locus YDL185W, strain tfp1, stronger effect = lower value 1.02 | locus YDL192W, strain arf1, stronger effect = lower value 1.02 | locus YDR001C, strain nth1, stronger effect = lower value 0.964 | locus YDR069C, strain doa4, stronger effect = lower value 0.954 | locus YDR101C, strain arx1, stronger effect = lower value 1.01 | locus YDR137W, strain rgp1, stronger effect = lower value 0.945 | locus YDR150W, strain NUM1, stronger effect = lower value 1.01 | locus YDR159W, strain sac3, stronger effect = lower value 0.925 | locus YDR162C, strain NBP2, stronger effect = lower value 1.01 | locus YDR195W, strain ref2 0.943 | locus YDR297W, strain sur2, stronger effect = lower value 0.979 | locus YDR318W, strain mcm21, stronger effect = lower value 1.03 | locus YDR334W, strain swr1, stronger effect = lower value 0.946 | locus YDR335W, strain msn5, stronger effect = lower value 0.97 | locus YDR388W, stronger effect = lower value 1.02 | locus YDR392W, strain spt3, stronger effect = lower value 1.01 | locus YDR502C, strain sam2, stronger effect = lower value 1.01 | locus YEL003W, strain gim4, stronger effect = lower value 0.97 | locus YEL037C, strain rad23, stronger effect = lower value 0.979 | locus YEL061C, strain CIN8 (second series), stronger effect = lower value 0.962 | locus YEL061C, strain CIN8, stronger effect = lower value 1.01 | locus YER015W, strain faa2, stronger effect = lower value 0.983 | locus YER016W, strain bim1, stronger effect = lower value 0.982 | locus YER110C, stronger effect = lower value 1.01 | locus YER111C, strain swi4, stronger effect = lower value 0.986 | locus YER155C, strain BEM2 (second series), stronger effect = lower value 0.945 | locus YER155C, strain BEM2, stronger effect = lower value 1.01 | locus YER167W, strain BCK2, stronger effect = lower value 1.01 | locus YFR010W, strain ubp6, stronger effect = lower value 0.952 | locus YGL078C, strain dbp3, stronger effect = lower value 1.01 | locus YGL086W, strain mad1, stronger effect = lower value 1 | locus YGL167C, strain pmr1, stronger effect = lower value 0.944 | locus YGL173C, strain kem1, stronger effect = lower value 0.989 | locus YGL227W, strain vid30, stronger effect = lower value 0.962 | locus YGL240W, strain doc1, stronger effect = lower value 0.954 | locus YGL248W, strain PDE1, stronger effect = lower value 1.01 | locus YGL253W, strain hxk2, stronger effect = lower value 0.975 | locus YGR078C, strain PAC10, stronger effect = lower value 1.03 | locus YGR135W, strain pre9, stronger effect = lower value 1.01 | locus YGR229C, strain SMI1, stronger effect = lower value 1.01 | locus YGR252W, strain gcn5, stronger effect = lower value 0.976 | locus YHR013C, strain ard1, stronger effect = lower value 0.979 | locus YHR027C, strain rpn1, stronger effect = lower value 0.972 | locus YHR030C, strain SLT2, stronger effect = lower value 1.02 | locus YHR079C, strain IRE1 (second series), stronger effect = lower value 1.02 | locus YHR079C, strain IRE1, stronger effect = lower value 1.02 | locus YHR094C, strain hxt1, stronger effect = lower value 1.01 | locus YHR129C, strain ARP1, stronger effect = lower value 0.999 | locus YHR142W, strain chs7, stronger effect = lower value 0.983 | locus YHR200W, strain rpn10, stronger effect = lower value 1.02 | locus YIL066C, strain RNR3, stronger effect = lower value 1.02 | locus YIL073C, strain SPO22, stronger effect = lower value 1.05 | locus YIL125W, strain kgd1, stronger effect = lower value 1.01 | locus YIR030C, strain dcg1, stronger effect = lower value 1.02 | locus YJL092W, strain hpr5, stronger effect = lower value 0.982 | locus YJL095W, strain BCK1 (second series), stronger effect = lower value 0.981 | locus YJL095W, strain BCK1, stronger effect = lower value 1.05 and 1.01 | locus YJL115W, strain asf1, stronger effect = lower value 0.966 | locus YJL129C, strain trk1, stronger effect = lower value 0.977 | locus YJL134W, strain LCB3, stronger effect = lower value 1.01 | locus YJL154C, strain vps35, stronger effect = lower value 0.964 | locus YJL164C, strain tpk1, stronger effect = lower value 1 | locus YJL166W, strain qcr8, stronger effect = lower value 0.953 | locus YJL168C, strain set2, stronger effect = lower value 1.02 | locus YJL187C, strain SWE1 (second series), stronger effect = lower value 1.03 | locus YJL187C, strain SWE1, stronger effect = lower value 0.98 | locus YJR043C, strain POL32, stronger effect = lower value 1.02 | locus YJR066W, strain TOR1, stronger effect = lower value 1.02
